According to paper PMC4336329 (PLoS ONE, 2015):
In all, about 310,000 compounds went through this assay and about 14,000 (4.5%) showed an effect of 50% or more. Effects have a minus sign here. The entries come from a sample that favours strong results as a whole.

These compounds were tested against human ether-à-go-go-related gene (hERG) potassium channel (human, UniProt Q12809) (assay: primary screen, population patch clamp on CHO cells stably expressing hERG; higher = less effect of the substance).
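Note: peak tail current of the secondary pulse compared with the same well before compound.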

human ether-à-go-go-related gene (hERG) potassium channel, sequence (Q12809 whole entry, looked up): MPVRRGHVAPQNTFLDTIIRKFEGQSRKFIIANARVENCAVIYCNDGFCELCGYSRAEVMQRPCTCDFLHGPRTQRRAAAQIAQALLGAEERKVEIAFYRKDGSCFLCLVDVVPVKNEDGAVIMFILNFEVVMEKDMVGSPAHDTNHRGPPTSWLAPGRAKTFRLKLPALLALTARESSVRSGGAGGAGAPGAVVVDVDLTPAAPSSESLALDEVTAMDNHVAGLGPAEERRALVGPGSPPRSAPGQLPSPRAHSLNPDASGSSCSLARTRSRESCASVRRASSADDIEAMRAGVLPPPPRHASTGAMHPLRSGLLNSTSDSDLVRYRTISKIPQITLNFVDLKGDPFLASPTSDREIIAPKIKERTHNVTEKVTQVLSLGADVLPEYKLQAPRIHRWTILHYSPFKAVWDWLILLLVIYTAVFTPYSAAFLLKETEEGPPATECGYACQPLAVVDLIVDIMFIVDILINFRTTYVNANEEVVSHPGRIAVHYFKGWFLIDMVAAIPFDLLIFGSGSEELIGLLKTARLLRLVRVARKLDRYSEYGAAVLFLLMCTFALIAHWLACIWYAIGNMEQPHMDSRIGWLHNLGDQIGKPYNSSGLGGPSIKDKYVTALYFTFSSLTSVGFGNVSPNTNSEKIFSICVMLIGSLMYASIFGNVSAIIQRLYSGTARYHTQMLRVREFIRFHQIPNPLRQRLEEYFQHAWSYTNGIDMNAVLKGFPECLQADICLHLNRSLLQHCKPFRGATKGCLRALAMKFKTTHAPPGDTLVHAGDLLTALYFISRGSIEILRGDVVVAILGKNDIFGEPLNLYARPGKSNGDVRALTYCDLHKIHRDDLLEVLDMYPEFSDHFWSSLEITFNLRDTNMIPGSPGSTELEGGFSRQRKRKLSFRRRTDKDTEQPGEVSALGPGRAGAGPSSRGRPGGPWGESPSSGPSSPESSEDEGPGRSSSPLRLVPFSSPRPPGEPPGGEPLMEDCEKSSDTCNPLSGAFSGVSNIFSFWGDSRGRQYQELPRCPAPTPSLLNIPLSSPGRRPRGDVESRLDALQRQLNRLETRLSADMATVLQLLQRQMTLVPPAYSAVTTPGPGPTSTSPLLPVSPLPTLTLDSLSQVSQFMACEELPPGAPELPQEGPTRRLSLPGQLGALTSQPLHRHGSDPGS

SMILES | hERG current change (%, negative = inhibition) at 10uM [%]
OCC(O)CSc1nc(-c2ccccc2)nc2c1CCC2 (stereo not drawn) | 2.22
CCOC(=O)C1(CCc2ccccc2)CCN(Cc2cnc(N(C)C)s2)CC1 | -83
CCC(=O)NN1CCN(c2ccncc2S(=O)(=O)N2CCCCC2)CC1 | 5.14
CC1CC(C)CN(CCCNC(=O)Cc2c(C(=O)O)n(C)c3ccccc23)C1 (stereo not drawn) | -15.9
COc1cccc(NC(=S)N(CCCN2CCOCC2)C(C)c2cc3ccccc3o2)c1 (stereo not drawn) | -44
O=[N+]([O-])c1ccc2c(c1)nc1n2CCSC1 | -19.2
CC(C)(C)NC(=O)CN(CCN1CCOCC1)C(=O)CNS(=O)(=O)c1ccccc1 | 19.4
O=C(COc1ccccc1Br)N1CCN(C(=O)c2cccs2)CC1 | -32.2
CCCN1CCN(CCCNC(=O)Cn2nc(-c3ccccc3)ccc2=O)CC1 | -22.2
CCN(CC)CCN(C)Cc1nc(C(c2ccccc2)c2ccccc2)no1 | -57.7
Cc1ccc(S(=O)(=O)NCC(=O)N(CC(=O)NCc2ccco2)Cc2ccccc2)cc1 | -10.2
COc1ccc(C(=O)Oc2cccc(/C=N/NC(N)=S)c2)cc1 | 11.7
CCOc1ccc2c(c1)nc(C)n2C | 11.7
CCOc1ccc(Nc2ccc3nonc3c2[N+](=O)[O-])cc1 | 10.6
Cc1cc(Cl)ccc1OCC(=O)NNC(=O)C1CCN(c2ncnc3sc(C)c(C)c23)CC1 | 5.64
O=C(CSc1nnc(Cc2cccs2)n1-c1ccccc1)NC1CCCCC1 | -62.5
O=C(C1=C[C@H](c2ccc3c(c2)OCO3)C[C@H](OCCCCO)O1)N1CCOCC1 | -1.14
Cc1nc2ccccc2c2oc(C(=O)N3CCC(N4CCCCC4)CC3)cc12 | -38.8
COC(=O)c1ccccc1NC(=O)Cn1nc2n(C)c3ccccc3n2c(=O)c1=O | -3.54
COc1cc2c(cc1OC)C(C)NCC2.Cl (stereo not drawn) | 14.1
Nc1c(Cl)ncnc1N/N=C/c1ccnc2ccccc12 | 1.91
COc1ccc(CNCCC(c2ccc(OC(C)C)cc2)c2ccccc2OC)cc1OC (stereo not drawn) | -71.3
COc1ccc(C)cc1NC(=O)Nc1ccc(C(=O)N2CCCC2)cc1 | -23

SMILES | hERG current change (%, negative = inhibition) at 10uM [%]
COc1ccc(CCNC(=O)C2=CC=CN3CCS(=O)(=O)N=C23)cc1 | -7.92
Cc1ccccc1CN1CCN(Cc2cc3ccccc3o2)CC1CCO (stereo not drawn) | -6.94
CCN(CC)CCN(Cc1cc2cc3c(cc2[nH]c1=O)OCO3)C(=S)NCc1ccco1 | -55.8
CN(C)CC(O)COc1cccc(OCC(O)CN(C)C)c1.Cl (stereo not drawn) | 11.8
CCN(C(=S)NCCOC)c1cccc2ccccc12 | 8.8
CCCCCCCNC(=O)C1(CC2CC(c3ccc(Cl)cc3)=NO2)CCN(C(=O)Cc2ccc(F)cc2)CC1 (stereo not drawn) | -11
CCn1nnc(-c2ccccc2NC(=O)C(F)(F)F)n1 | -9.9
COc1ccccc1/C=C/C(=O)NCC(=O)N/N=C(/C)c1ccco1 | 7.74
CN1CCN(S(=O)(=O)c2cccc(C(=O)N(Cc3nnc(-c4ccc(Cl)cc4)o3)C3CC3)c2)CC1 | -49.3
Cc1ccc2nc(N3CCN(C=O)CC3)nc(-c3ccccc3)c2c1 | -56
COC(=O)/C(=C/c1c[nH]c2ccccc12)NC(C)=O | 6.31
Cn1cnc([N+](=O)[O-])c1Sc1ccc([N+](=O)[O-])cc1 | -62.1
CCOC(=O)c1c(C)oc2ccc(OC(=O)c3cccs3)cc12 | -5.96
CCOC(=O)CN1C(=O)C(Sc2n[nH]c(-c3cccc(C)c3)n2)CCc2ccccc21 (stereo not drawn) | 6.35
Cc1cc(=O)n2nc(N3CCCC(C(=O)N4CCN(c5ccccc5)CC4)C3)sc2n1 (stereo not drawn) | -53.5
COc1ccc(C(=O)OCC(=O)Nc2sccc2C(N)=O)cc1OC | -0.284
COCC1CCCCC1OS(N)(=O)=O (stereo not drawn) | 5.38
CCC(O)(CC)C(=O)NN(C(=O)CCl)c1ccccc1 | 8.94
COc1ccc(CN2CCCC(N3CCN(c4ccc(OC)cc4)CC3)C2)cc1 (stereo not drawn) | -45
O=C(Nc1ccccc1)C1=C[C@H](c2coc3ccccc3c2=O)C[C@H](OCCCCO)O1 | -70.3
COCCN(Cc1cc2cc3c(cc2nc1Cl)OCO3)C(C)=O | 3.81
CCN(CC(=O)Nc1ccc(OC)cc1)C(=O)CSCC(=O)Nc1ccc(C)cc1 | -23.5
